Only some compounds are listed: those with a hit (about 7.5% of all), similar ones and a draw of the others.
KinaseGlo FLuc: blocks Kinase-Glo luciferase, a counter-screen artifact; AID 1379; Potency, µM (doses to about 38.3 µM), usual class: inhibitors; hit rate 0.28% among 200,000; Kinase-Glo luciferase, ATP luminescence, 8 min; further: nearly all actives have a fitted effect of over 60% in size
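Inhibition of Kinase-Glo luciferase light generation was assessed at 10 uM ATP in pH 7.2 imidazole buffer, with luminescence measured after eight minutes at ambient temperature.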
ELG1 genotox: inducers of genotoxicity in HEK293T ELG1-luciferase cells; Potency, µM (top dose mostly 46 µM), usual class: activators; AID 504466; hit rate 1.3% among 330,000; HEK293T ELG1-luciferase reporter, luminescence, 16 h; further: nearly all actives have a fitted effect of over 60% in size
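DMSO vehicle served as control against compound-treated ELG1-luciferase HEK293T cells; exposure lasted 16 hr at 37 °C and 5% CO2, followed by ONE-Glo luminescence detection after 30 min.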
FLuc counter: firefly luciferase modulation, counter-screen for miR-21 project; P08659; purified FLuc, Km substrates, luminescence inhibition; Potency, µM (highest dose often 57.5 µM), most hits filed as inhibitors; hit rate 6.9% among 360,000; AID 588342; further: nearly all actives have a fitted effect of over 55% in size
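Purified P. pyralis luciferase (10nM final) with 10uM D-luciferin and 10uM ATP (Km levels) in 50mM Tris acetate pH 7.5, 10mM Mg acetate, 0.01% Tween-20, 0.05% BSA; qHTS 6-point titration, ~60 µM downward; luminescence read.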
Rab9 promoter act: activates the Rab9 promoter; Huh7 Rab9 promoter-luciferase reporter, luminescence, 24 h; Potency, µM (top dose mostly 9.22 µM), actives largely listed as activators; hit rate 2.8% among 320,000; further: nearly all actives have a fitted effect of over 60% in size
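Huh7 reporter line, Rab9 promoter upstream of luciferase. Compound exposure 24 h at 37 °C in reduced-serum medium with 10% FBS. Read-out: luminescence.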
NPC1 prom act: NPC1 promoter activation; Huh7 NPC1 promoter luciferase reporter, 24 h; Potency, µM (doses to about 9.22 µM), hits mostly activators; hit rate 2.4% among 320,000; further: nearly all actives have a fitted effect of over 60% in size
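Huh7 cells stably carrying NPC1 promoter–luciferase, plated in Opti-MEM with 10% FBS for 2 h, were exposed to compound in DMSO for 24 h at 37 °C; luciferase reagent was added for 10 min and luminescence read.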
SMN2 splice up: SMN2 splice variant enhancement | HEK293 SMN2-luciferase splicing reporter, luminescence, 30-36 h | Potency, µM (highest dose often 46.1 µM), hits mostly activators | hit rate 2.8% among 210,000; further: nearly all actives have a fitted effect of over 55% in size
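qHTS luciferase splicing reporter: luminescence rises when SMN2 exon 7 is included in transfected HEK293 cells. Compound exposure lasted 30-36 h at 37C, with 4.5 mM final sodium butyrate as control, followed by a ONE-Glo read.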
Of the large screens only hits and unclear results are named; the others gave an inactive call. The call rests on the fitted dose curve; in most records, active means well fitted curve in the direction sought with a large enough effect; inconclusive means small, poorly fitted or top-dose-only effect, or another doubt; inactive means no such curve, though single readings can be large; an effect the other way counts as inactive or inconclusive.

COc1ccc(/C=N\NC(=O)c2nn(C)cc2Cl)cc1CN1CCOCC1	none
COc1ccccc1N1CCN(/N=C\c2ccc(C)o2)CC1	ELG1 genotox inconclusive, FLuc counter 21µM, Rab9 promoter act 3.2µM, NPC1 prom act 3.5µM, SMN2 splice up 11µM
O=C1OC2(CCCCC2)CC2=C1C1O[C@](c3ccsc3)(Cc3c1ccc1ccccc31)O2	FLuc counter inconclusive (no result: KinaseGlo FLuc, ELG1 genotox, SMN2 splice up)
O=C(CC1C(=O)NCCN1Cc1c(F)cccc1Cl)NCCCN1CCCC1=O (stereo not drawn)	none (no result: KinaseGlo FLuc, SMN2 splice up)
O=C(OCC(=O)N1c2ccccc2Sc2ccccc21)c1ccc[n+]([O-])c1	none
Cc1ccc(-c2cc(-c3ccc(C)cc3O)[nH]n2)cc1	ELG1 genotox inconclusive, FLuc counter 2.4µM, Rab9 promoter act 0.89µM, NPC1 prom act 0.71µM (no result: KinaseGlo FLuc, SMN2 splice up)
CC(OC(=O)C1CC(=O)N(Cc2ccco2)C1)C(=O)Nc1ccccc1[N+](=O)[O-] (stereo not drawn)	none (no result: KinaseGlo FLuc, SMN2 splice up)
